The values below come from PubChem BioAssay (Tox21).

Several values for one entry are separate records, joined by “and”; a condition that tells them apart may be missing. Identical values can stand only once. Results filed as inconclusive are left out. Some compounds were tested as several samples or in several runs, with calls that do not always agree. Activity calls are given as the source filed them. Unless noted, calls come from the whole dose curve.

Assay [1] can be described thus: Nuclear factor erythroid 2-related factor 2/antioxidant responsive element (Nrf2/ARE) small molecule agonists: qHTS cell viability counter screen in human keratinocytes (AID 1919968; active = well fitted curve in the direction sought with a large enough effect in the repeat runs; an effect the other way counts as inactive or inconclusive; note: nearly all actives have a fitted effect of over 55% in size; note: potency is the fitted concentration of half-maximal effect). The gist of the method: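 Stably transfected HaCaT (KeratinoSens), 1,500/well. Test agents in DMSO were applied for 23 h, 37 C/5% CO2. CellTiter-Fluor was incubated 1 h before the fluorescence read.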

The target in assay [2] is KiSS-1 receptor (Homo sapiens) (UniProt Q969F8). Briefly: Human kisspeptin (KISS1R) small molecule agonists, calcium flux assay in KISS1R-HEK293 cells (AID 1920064; active = well fitted curve in the direction sought with a large enough effect in the repeat runs; an effect the other way counts as inactive or inconclusive). The gist of the method:
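After overnight (18 h) culture at 37 C/5% CO2, human KISS1R-HEK293 cells received calcium dye for 1 h, then test compound; emission at 540 nm (excitation 480 nm) was tracked for 3 min.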
A general note: Calcium flux is commonly read through the fluorescence of an indicator in the cells.

Assay [3] can be described thus: G protein-coupled receptor (GPCR) small molecule agonists, calcium flux assay: HEK293 wild type cell line counter screen (AID 1920065). The gist of the method:
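Following 18 h incubation at 37 C/5% CO2, plates got calcium dye for 1 h; compounds, ATP or DMSO were then pinned in and fluorescence followed kinetically (480/540 nm).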

Assay [4] in a line: p53 small molecule agonists, cell-based qHTS assay with human liver microsomes (AID 1963577).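 Note: p53 response element beta-lactamase reporter cells with liver microsomes plus NADPH.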 The gist of the method:
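Metabolically competent format: test substances, human liver microsomes and NADPH (both 0.5 mg/mL final) incubated with p53RE-bla cells 16 h at 37 C. Beta-lactamase reporter signal then quantified by fluorescence.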
For orientation: In qHTS, concentration-response curves come from the screen itself.

Assay [5] is described as follows: p53 small molecule agonists, cell-based qHTS assay with rat liver microsomes (AID 1963578). The gist of the method:
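Each plate received p53RE-bla cells, then compound, then rat liver microsomes and NADPH (both 0.5 mg/mL final). Plates were held 16 h at 37 C, and beta-lactamase activity was detected with LiveBLAzer over 2 h.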

A short description of assay [6]: p53 small molecule agonists, cell-based qHTS assay with human liver microsomes: qHTS cell viability counter screen (AID 1963579). Note: nearly all actives have a fitted effect of over 45% in size. Note: potency is the fitted concentration of half-maximal effect. The gist of the method: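 Tox21 library compounds, delivered from DMSO stocks, were tested on p53RE-bla cells together with 0.5 mg/mL human liver microsomes and 0.5 mg/mL NADPH (final) over 16 h at 37 C; CellTiter-Glo luminescence served as the cytotoxicity measure.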

Assay [7] can be described thus: p53 small molecule agonists, cell-based qHTS assay with rat liver microsomes: qHTS cell viability counter screen (AID 1963580). Note: nearly all actives have a fitted effect of over 45% in size. The gist of the method:
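Cytotoxicity counter screen: intracellular ATP measured by CellTiter-Glo luminescence in the same wells as the beta-lactamase reporter read, on HCT-116 p53RE-bla cells exposed 16 h at 37 C to compounds with rat liver microsomes and NADPH, each 0.5 mg/mL final.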

A short description of assay [8]: p53 small molecule agonists, cell-based qHTS assay: qHTS cell viability counter screen (AID 1963581). Note: nearly all actives have a fitted effect of over 45% in size. The gist of the method: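 qHTS counter screen: 16 h compound exposure at 37 C of p53RE-bla HCT-116 cells (4,000 per well, seeded 5 h prior), cell viability by ATP luminescence.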
The nature of assay [9]: p53 small molecule agonists, cell-based qHTS assay (AID 1963582; active = well fitted activation curve with a large enough effect in the signal ratio in the repeat runs, not every such curve was filed as active; the % refers to the signal ratio). The gist of the method:
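Measured: fluorescence from cleaved LiveBLAzer substrate. System: p53RE-bla cells, 16 h compound treatment at 37 C, 2 h substrate step at room temperature.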

For assay [10], the target named is 5-hydroxytryptamine receptor 2A (Homo sapiens) (UniProt P28223). Briefly: 5-hydroxytryptamine receptor 2A (HTR2A) small molecule antagonists, cell-based qHTS assay (AID 1963586). Note: nearly all actives have a fitted effect of over 45% in size. Note: potency is the fitted concentration of half-maximal effect. The gist of the method: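 CHO cells stably expressing human HTR2A were plated for 18 h at 37 C, then loaded with calcium dye for 1 h. Compounds were preincubated 5 min at room temperature before DOI (4 nM solution) was added. Kinetic fluorescence was read for 3 min.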
5-hydroxytryptamine receptor 2A (Homo sapiens), sequence (P28223 whole entry, looked up): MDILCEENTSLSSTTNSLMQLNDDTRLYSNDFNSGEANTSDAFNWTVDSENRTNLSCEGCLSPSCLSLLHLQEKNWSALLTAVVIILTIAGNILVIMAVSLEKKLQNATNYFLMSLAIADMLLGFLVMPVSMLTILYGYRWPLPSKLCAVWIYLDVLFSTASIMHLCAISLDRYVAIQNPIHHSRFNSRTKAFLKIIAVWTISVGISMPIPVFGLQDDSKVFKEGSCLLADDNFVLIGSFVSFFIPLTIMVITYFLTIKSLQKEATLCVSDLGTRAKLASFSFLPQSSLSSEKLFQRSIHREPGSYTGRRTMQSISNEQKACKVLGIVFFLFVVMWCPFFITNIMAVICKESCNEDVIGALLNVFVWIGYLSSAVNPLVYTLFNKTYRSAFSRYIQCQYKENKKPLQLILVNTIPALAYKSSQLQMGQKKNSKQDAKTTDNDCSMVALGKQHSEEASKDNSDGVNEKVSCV

For assay [11] the target is unchanged. The assay is described as follows: 5-hydroxytryptamine receptor 2A (HTR2A) small molecule agonists, cell-based qHTS assay (AID 1963587). Note: nearly all actives have a fitted effect of over 30% in size. Note: potency is the fitted concentration of half-maximal effect. The gist of the method: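 CHO cells stably expressing human HTR2A, plated 18 h, loaded with calcium dye 1 h at 37 C. Agonist mode: compounds added and intracellular calcium fluorescence recorded kinetically for 2 min at 1 sec intervals.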

In assay [12] the target is Muscarinic acetylcholine receptor M1 (Homo sapiens) (UniProt P11229). The assay is described as follows: Cholinergic receptor muscarinic 1 (CHRM1) small molecule antagonists, cell-based qHTS assay (AID 1963588). Note: nearly all actives have a fitted effect of over 40% in size. Note: potency is the fitted concentration of half-maximal effect. The gist of the method: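 Compounds were tested at 15 concentrations in three independent runs. Dye-loaded CHRM1-CHO cells were exposed 5 min at room temperature before stimulation by acetylcholine added at 50nM. Intracellular calcium was read kinetically on FDSS for 3 min.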
Muscarinic acetylcholine receptor M1 (Homo sapiens), sequence (P11229 whole entry, looked up): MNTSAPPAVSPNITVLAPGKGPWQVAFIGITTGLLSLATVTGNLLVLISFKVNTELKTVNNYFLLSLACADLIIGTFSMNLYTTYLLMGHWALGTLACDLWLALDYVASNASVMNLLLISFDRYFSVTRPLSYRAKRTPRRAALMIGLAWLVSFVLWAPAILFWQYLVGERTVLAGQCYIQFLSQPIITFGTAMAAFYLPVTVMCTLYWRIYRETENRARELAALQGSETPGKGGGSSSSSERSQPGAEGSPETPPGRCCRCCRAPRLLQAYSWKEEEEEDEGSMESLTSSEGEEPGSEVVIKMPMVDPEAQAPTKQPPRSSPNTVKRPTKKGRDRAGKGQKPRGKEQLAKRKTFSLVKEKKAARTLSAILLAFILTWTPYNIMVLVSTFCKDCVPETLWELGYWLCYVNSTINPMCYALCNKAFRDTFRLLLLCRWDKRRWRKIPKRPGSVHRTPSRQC

Assay [13] has the same target. The assay is described as follows: Cholinergic receptor muscarinic 1 (CHRM1) small molecule agonists, cell-based qHTS assay (AID 1963589). Note: nearly all actives have a fitted effect of over 35% in size. Note: potency is the fitted concentration of half-maximal effect. The gist of the method: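 Kinetic fluorescence (1 s intervals) of calcium-sensitive dye in human M1 CHO cells after compound addition; cells pre-incubated 18 h at 37 C/5% CO2 and dye-loaded 1 h.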
The nature of assay [14]: cAMP Responsive Elements (CRE) small molecule agonists, cell-based qHTS assay (AID 1963590). The gist of the method:
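Test agents in DMSO were incubated 3 h at 37 C/5% CO2 with CRE-bla HEK 293T cells seeded 18 h earlier; LiveBLAzer B/G FRET substrate was added and read after 2 h at room temperature.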

Assay [15] in a line: cAMP Responsive Elements (CRE) small molecule antagonists, cell-based qHTS assay (AID 1963591; active = well fitted inhibition curve with a large enough effect in the signal ratio in the repeat runs, not every such curve was filed as active; the % refers to the signal ratio). The gist of the method: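 Reporter line CRE-bla HEK 293T in dialyzed-FBS DMEM; cells preincubated 18 h, treated 3 h with compound plus NKH477 (0.25 uM final); LiveBLAzer FRET, 2 h RT.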
The target in assay [16] is Beta-2 adrenergic receptor (Homo sapiens) (UniProt P07550). The assay is described as follows: Adrenergic beta2 receptor (ADRB2) small molecule antagonists, cell-based qHTS assay (AID 1963592). Note: series mostly up to about 92 µM; nearly all actives have a fitted effect of over 50% in size. The gist of the method:
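Assay format: CHO-ADRB2 cells, 18-20hr seeding at 37C/5% CO2, then compound plus 1nM isoproterenol agonist mix for 0.5hr RT. Homogeneous time-resolved fluorescence cAMP detection after 1hr, expressed as 665/615 nm ratio.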

Assay [17] has the same target. Briefly: Adrenergic beta2 receptor (ADRB2) small molecule agonists, cell-based qHTS assay (AID 1963593).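 Note: CHO cells stably overexpressing human ADRB2.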 The gist of the method:
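CHO cells stably over-expressing ADRB2 were plated overnight at 37C, then dosed with compounds plus a stimulation mix containing 100uM IBMX and 25uM Ro-20-1724 for 0.5hr at room temperature. cAMP was measured by HTRF competition, 1hr.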

Assay [18] addresses D(2) dopamine receptor (Homo sapiens) (UniProt P14416). The assay is described as follows: Dopamine D2 receptor (DRD2) small molecule agonists, cell-based qHTS assay (AID 1963594). Note: nearly all actives have a fitted effect of over 35% in size. The gist of the method:
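HEK293 cells stably expressing human DRD2, pre-treated with PDE inhibitor Ro20-1724 (0.1 mM final) and compound 10 min at room temperature, then stimulated with NKH477 (200nM […]) for 30 min. cAMP read by HTRF (665/620 nm).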

Assay [19] has the same target. Briefly: Dopamine D2 receptor (DRD2) small molecule antagonists, cell-based qHTS assay (AID 1963595; active = well fitted inhibition curve with a large enough effect in the signal ratio in the repeat runs, with a control signal flat; the % refers to the signal ratio; note: potency is the fitted concentration of half-maximal effect). The gist of the method:
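HEK293 cells stably expressing DRD2 were preincubated with 0.1 mM Ro20-1724, then with compound for 10 min at room temperature. Cells were stimulated with 200 nM NKH477 plus 12 nM quinpirole for 30 min, and cAMP was read by HTRF.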

Assay [20] is described as follows: Nuclear factor erythroid 2-related factor 2/antioxidant responsive element (Nrf2/ARE) small molecule agonists: luciferase reporter gene qHTS assay in human keratinocytes (AID 1919969). Note: nearly all actives have a fitted effect of over 35% in size. Note: potency is the fitted concentration of half-maximal effect.
% is set by controls: 0 for no effect and ±100 for the full control effect.

Beta-2 adrenergic receptor (Homo sapiens), sequence (P07550 whole entry, looked up): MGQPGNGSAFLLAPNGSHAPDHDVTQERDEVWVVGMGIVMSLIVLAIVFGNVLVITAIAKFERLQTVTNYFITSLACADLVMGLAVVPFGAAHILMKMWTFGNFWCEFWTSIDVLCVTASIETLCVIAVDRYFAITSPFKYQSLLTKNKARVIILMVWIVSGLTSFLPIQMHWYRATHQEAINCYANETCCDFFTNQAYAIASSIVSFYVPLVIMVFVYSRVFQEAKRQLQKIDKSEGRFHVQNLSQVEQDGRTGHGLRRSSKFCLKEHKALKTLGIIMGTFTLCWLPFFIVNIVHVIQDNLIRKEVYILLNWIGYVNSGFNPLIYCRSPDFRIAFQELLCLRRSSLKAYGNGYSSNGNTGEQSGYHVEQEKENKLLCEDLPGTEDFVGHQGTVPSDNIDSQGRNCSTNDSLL
D(2) dopamine receptor (Homo sapiens), sequence (P14416 whole entry, looked up): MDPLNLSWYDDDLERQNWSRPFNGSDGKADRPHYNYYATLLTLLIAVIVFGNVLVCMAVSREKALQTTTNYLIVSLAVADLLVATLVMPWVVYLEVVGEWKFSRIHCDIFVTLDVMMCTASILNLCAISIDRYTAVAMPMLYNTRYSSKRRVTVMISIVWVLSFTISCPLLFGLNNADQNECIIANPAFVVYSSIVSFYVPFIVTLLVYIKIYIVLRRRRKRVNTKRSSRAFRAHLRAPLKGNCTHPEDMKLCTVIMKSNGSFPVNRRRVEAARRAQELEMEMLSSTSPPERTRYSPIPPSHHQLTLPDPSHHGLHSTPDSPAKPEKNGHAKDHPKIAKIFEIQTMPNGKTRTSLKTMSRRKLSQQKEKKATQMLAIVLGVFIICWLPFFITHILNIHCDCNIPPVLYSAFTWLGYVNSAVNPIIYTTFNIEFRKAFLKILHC
KiSS-1 receptor (Homo sapiens), sequence (Q969F8 whole entry, looked up): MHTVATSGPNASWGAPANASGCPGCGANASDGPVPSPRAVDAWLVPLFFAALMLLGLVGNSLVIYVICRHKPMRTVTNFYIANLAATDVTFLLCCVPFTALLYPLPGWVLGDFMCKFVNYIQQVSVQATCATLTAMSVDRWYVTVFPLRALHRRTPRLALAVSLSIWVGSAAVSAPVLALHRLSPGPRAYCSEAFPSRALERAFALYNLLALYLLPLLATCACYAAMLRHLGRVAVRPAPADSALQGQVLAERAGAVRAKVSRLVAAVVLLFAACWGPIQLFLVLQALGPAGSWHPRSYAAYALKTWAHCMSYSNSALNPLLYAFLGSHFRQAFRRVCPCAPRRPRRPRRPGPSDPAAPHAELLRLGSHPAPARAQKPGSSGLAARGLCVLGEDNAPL

With `O=Cc1cc2ccccc2o1`, the Potency entry in [1], in [2], in assay [3], in [4], in [5] and in assay [6] was “inactive” in each case. The Potency result in assay [7], in [8], in [9], in assay [10], in assay [11] and in assay [12] was “inactive” in each case. Further, the Potency entry in assay [13], in assay [14], in assay [15], in assay [16], in assay [17] and in [18] was “inactive” each time. Also, the Potency entry in [19] was “inactive”.
With `C=CC(=O)OCCOC1C2CCC1C1CC=CC12` (stereo not given), the activity change, negative = cytotoxicity in assay [1] was 0.243% [at 19 µM] (inactive); in assay [6] it was -0.599% [at 13.5 µM] (inactive); in assay [7], -0.677% [at 13.5 µM] (inactive); in assay [8] it was 10.1% [at 13.5 µM] (inactive). The activation is 0.154% [at 15.8 µM] (inactive) in [2]; 0.0334% [at 11.8 µM] (inactive) in [3]; -3.49% [at 13.5 µM] (inactive) in assay [4]; -1.33% [at 13.6 µM] (inactive) in assay [5]; -0.725% [at 13.5 µM] (inactive) in assay [9]; -3.51% [at 15.9 µM] (inactive) in [11]. The activation in assay [13] was 0.0965% [at 15.8 µM] (inactive); in assay [14], -0.462% [at 19 µM] (inactive); in assay [17], -22.8% [at 19 µM] (inactive); in assay [18] it was -2.06% [at 19 µM] (inactive). Also, the figures for the activity, negative = inhibition in assay [10] and in [12] were 14.3% [at 12.7 µM] (inactive) and 1.12% [at 12.6 µM] (inactive), respectively. Besides, the activity change, negative = inhibition in assay [15] was -8.52% [at 18.9 µM] (inactive); in assay [16], -1.49% [at 19 µM] (inactive); in [19], 7.6% [at 18.9 µM] (inactive).
Turning to `CC(c1cc2ccccc2s1)N(O)C(N)=O` (stereo not given), the Potency entry in assay [1], in assay [20], in [2], in assay [3], in assay [6] and in assay [7] was “inactive” in each case. For the same compound, the Potency result in assay [8], in assay [14], in [15], in assay [16], in assay [17] and in [18] was “inactive” each time. Also, the Potency entry in assay [19] was “inactive”.
In the case of `CCOCCOCCOCC`, the Potency entry in assay [1], in [20], in assay [3], in assay [4], in assay [5] and in assay [6] was “inactive” in each case. Moreover, the Potency result in [7], in assay [8], in assay [9], in assay [10], in assay [11] and in assay [12] was “inactive” in each case. Besides, the Potency entry in [14], in assay [15], in [16], in assay [17] and in [18] was “inactive” throughout.
`O=C(CCN1CCN(CCO)CC1)N1c2ccccc2Sc2ccc(C(F)(F)F)cc21`: the Potency entry in assay [1], in assay [2], in assay [3], in [4], in [5] and in [6] was “inactive” each time. Further, the Potency entry in assay [7], in assay [8], in assay [9], in [10], in assay [11] and in assay [12] was “inactive” each time. Further, the Potency result in assay [13], in assay [14], in assay [15], in assay [16], in assay [17] and in [18] was “inactive” each time. Further, the Potency result in [19] is “inactive”.
For `COc1cccc2c1C(=O)c1c(O)c3c(c(O)c1C2=O)C[C@@](O)(C(C)=O)C[C@@H]3O[C@H]1C[C@H](N)[C@H](O)[C@H](C)O1`, the Potency in [1] was 6.15 µM (active) and 2.37 µM (active). The Potency result in [2] and in assay [3] was “inactive” in each case.
In the case of `COc1ccc(C#N)cc1`, the Potency result in assay [1], in assay [20], in assay [3], in [4], in assay [5] and in assay [6] was “inactive” throughout. The Potency entry in assay [7], in [8], in assay [9], in [10], in assay [11] and in assay [12] was “inactive” in each case. For the same compound, the Potency result in assay [13], in assay [14], in assay [15], in [16], in [17] and in assay [18] was “inactive” in each case. The Potency result in [19] was “inactive”.
As for `CCCCCCCCCCCCCC[P+](CCCC)(CCCC)CCCC`, the Potency in assay [1] is 9.63 µM (active) and 24.3 µM (active); in assay [6], 45.5 µM (active) and 20.4 µM (active); in assay [10], 14.8 µM (active) and 18.8 µM (active); in assay [11], 21.8 µM (active) and 54.9 µM (active); in assay [12], “inactive and 9.42 µM (active)”; in assay [19] it was 17.1 µM (active) and 43.3 µM (active). The Potency entry in assay [20], in assay [2], in assay [3], in assay [13], in [16] and in assay [17] was “inactive” throughout. In addition, in assay [18], the Potency result is “inactive”.
On to `CCOc1ccc2c(c1)C(C)=CC(C)(C)N2`, for which the Potency entry in assay [1], in assay [3], in [4], in [6], in assay [7] and in [8] was “inactive” each time. The Potency entry in assay [9], in [10], in assay [14] and in [18] was “inactive” in each case. Further, the Potency in assay [20] is 68.2 µM (active) and 68.6 µM (active); in [11], 54.7 µM (active) and inactive; in [13], 54.7 µM (active) and inactive.
